# Measurements as given in PubChem BioAssay (Tox21).
# Values joined by “and” are separate entries in the source; they are usually repeats but may differ in a detail not shown here. Equal entries are not always repeated. Results filed as inconclusive are left out. Entries that show only a call come without a potency. Values without a mark were called inactive. Active and inactive are the calls of the source. Unless noted, the call rests on the fitted dose curve; in most records, active means well fitted curve in the direction sought with a large enough effect in the repeat runs; inconclusive means weak or mixed curves; inactive means no such curve, though single readings can be large; an effect the other way counts as inactive or inconclusive.
# Experiments:
# [1] = qHTS assay to identify small molecule agonists of the RXR signaling pathway - cell viability counter screen (AID 1159529); further: nearly all actives have a fitted effect of over 50% in size; further: potency means the concentration at half of the fitted maximal effect
# Method in brief: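 In this parallel viability measure, GeneBLAzer RXR-alpha HEK 293T cells (2% charcoal-stripped FBS) were given a 5 hr preincubation, treated with compounds 16 hr at 37 C, and read by CellTiter-Glo luminescence.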
# [2] = qHTS assay to identify small molecule antagonists of the retinoid acid receptor (RAR) signaling pathway - cell viability counter screen (AID 1159551); further: nearly all actives have a fitted effect of over 35% in size; further: potency means the concentration at half of the fitted maximal effect
# Method in brief: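 Luminescent ATP quantitation (CellTiter-Glo) gave cell viability in C3RL4 cells exposed to test chemicals for 6 h at 37 C alongside 1 uM final retinol.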
# [3] = qHTS assay to identify small molecule agonists of the retinoic acid receptor (RAR) signaling pathway (AID 1159553)
# Method in brief: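 Luminescence from a RARE-driven luciferase reporter in C3RL4 cells served as the read-out, measured after 30 min with detection reagent at room temperature. Compounds in DMSO were applied for 6 hr at 37 C following overnight seeding.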
# [4] = qHTS assay to identify small molecule antagonists of the estrogen related receptor (ERR) signaling pathway from Tox21 library - cell viability counter screen (AID 1224834); further: nearly all actives have a fitted effect of over 30% in size; further: potency means the concentration at half of the fitted maximal effect
# Method in brief: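 Fluorescence from CellTiter-Fluor gives the viability read-out, taken 30 min after reagent addition. Before that, ERR cells seeded 6 h earlier were incubated with compounds for 17.5 h at 37 C.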
# [5] = target: Luciferin 4-monooxygenase (Photinus pyralis) (UniProt P08659); assay: qHTS assay to identify small molecule inhibitors of firefly luciferase (AID 1224835); further: nearly all actives have a fitted effect of over 25% in size; further: potency means the concentration at half of the fitted maximal effect
# Chain of Luciferin 4-monooxygenase (Photinus pyralis) (P08659 whole entry, looked up): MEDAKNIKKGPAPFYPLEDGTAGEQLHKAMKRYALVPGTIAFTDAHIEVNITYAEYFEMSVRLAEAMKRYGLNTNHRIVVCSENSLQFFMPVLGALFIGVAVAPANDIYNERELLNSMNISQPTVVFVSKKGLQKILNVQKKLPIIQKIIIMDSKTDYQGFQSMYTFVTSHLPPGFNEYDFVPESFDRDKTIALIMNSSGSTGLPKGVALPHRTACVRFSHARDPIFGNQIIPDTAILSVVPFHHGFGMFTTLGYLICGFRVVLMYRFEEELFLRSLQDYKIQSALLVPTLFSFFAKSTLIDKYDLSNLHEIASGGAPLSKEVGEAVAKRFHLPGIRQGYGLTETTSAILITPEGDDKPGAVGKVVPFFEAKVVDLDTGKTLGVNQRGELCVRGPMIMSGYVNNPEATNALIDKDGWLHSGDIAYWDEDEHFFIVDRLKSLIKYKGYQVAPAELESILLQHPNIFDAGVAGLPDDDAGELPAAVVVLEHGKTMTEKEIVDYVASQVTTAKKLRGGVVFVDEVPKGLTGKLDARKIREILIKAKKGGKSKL
# Method in brief: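 Biochemical qHTS: compounds run as interplate titrations against purified firefly enzyme, with D-luciferin and ATP each at its KM concentration. Light output recorded by CCD imaging.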
# [6] = qHTS assay to identify small molecule agonists of the constitutive androstane receptor (CAR) signaling pathway - cell viability counter screen (AID 1224836); further: nearly all actives have a fitted effect of over 45% in size; further: potency means the concentration at half of the fitted maximal effect
# Method in brief: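 Using CellTiter-Fluor, viability of HepG2 cells harbouring hCAR and CYP2B6-2.2kb was measured following 23 h incubation with a 15-concentration compound series plus PK11195 (0.75 uM final).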
# [7] = qHTS assay to identify small molecule antagonists of the constitutive androstane receptor (CAR) signaling pathway - cell viability counter screen (AID 1224837); further: nearly all actives have a fitted effect of over 45% in size; further: potency means the concentration at half of the fitted maximal effect
# Method in brief: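 HepG2-CYP2B6-hCAR cells, 2500/well, 4 hr pre-incubation; compound titration, 15 conc.; CITCO 50 nM final; 23 hr, 37 C/5% CO2; CellTiter-Fluor, fluorescence intensity.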
# [8] = qHTS assay to identify small molecule agonists of the estrogen related receptor signaling pathway with the pleiotropic PPARgamma coactivator (PGC) from Tox21 10K library (AID 1224842); further: nearly all actives have a fitted effect of over 15% in size
# Method in brief: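 PGC/ERR reporter cell line, 2,000 cells per well, incubated 6 h at 37 C before 23 nL compound in DMSO was added. After 18 h at 37 C, One-Glo luminescence read following 30 min at room temperature.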
# [9] = target: Thyrotropin receptor (Homo sapiens) (UniProt P16473); assay: qHTS assay to identify small molecule agonists of the thyroid stimulating hormone receptor (TSHR) signaling pathway (AID 1224843; calls by dose curve; further: nearly all actives have a fitted effect of over 45% in size; further: potency means the concentration at half of the fitted maximal effect)
# Chain of Thyrotropin receptor (Homo sapiens) (P16473 whole entry, looked up): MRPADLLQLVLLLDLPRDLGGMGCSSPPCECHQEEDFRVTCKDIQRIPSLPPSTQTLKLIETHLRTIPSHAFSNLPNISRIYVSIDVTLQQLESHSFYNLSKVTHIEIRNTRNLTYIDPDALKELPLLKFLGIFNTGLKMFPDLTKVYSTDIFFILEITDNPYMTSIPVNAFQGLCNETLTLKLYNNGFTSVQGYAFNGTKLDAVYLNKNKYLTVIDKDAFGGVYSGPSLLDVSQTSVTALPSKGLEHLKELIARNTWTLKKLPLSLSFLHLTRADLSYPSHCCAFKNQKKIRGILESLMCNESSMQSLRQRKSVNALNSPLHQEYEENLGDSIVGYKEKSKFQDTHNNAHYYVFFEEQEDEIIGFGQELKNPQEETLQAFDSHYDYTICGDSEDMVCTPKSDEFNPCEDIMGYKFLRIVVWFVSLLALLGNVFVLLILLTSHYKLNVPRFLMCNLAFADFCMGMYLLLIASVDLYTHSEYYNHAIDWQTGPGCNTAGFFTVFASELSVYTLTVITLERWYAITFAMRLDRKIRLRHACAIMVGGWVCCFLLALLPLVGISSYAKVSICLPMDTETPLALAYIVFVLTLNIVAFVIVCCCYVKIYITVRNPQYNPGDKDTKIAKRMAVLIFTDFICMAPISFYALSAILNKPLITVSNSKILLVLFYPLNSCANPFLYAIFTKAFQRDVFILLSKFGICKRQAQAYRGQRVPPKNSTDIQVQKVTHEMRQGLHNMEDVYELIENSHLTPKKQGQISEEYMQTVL
# Method in brief: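 Steps: seed 800 TSHR-HEK293 cells per well; add test compound and hold 30 min at ambient temperature; dispense cAMP-d2 then anti-cAMP cryptate; incubate 1 h at ambient; measure fluorescence intensity.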
# [10] = qHTS assay to identify small molecule antagonists of the retinoic acid receptor (RAR) signaling pathway (AID 1159552; further: nearly all actives have a fitted effect of over 50% in size; further: potency means the concentration at half of the fitted maximal effect)
# Method in brief: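 C3RL4 RARE-luc cells, overnight plating; retinol 1 uM final added right after compound; 6 hr 37 C; luciferase read at 30 min RT.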
# [11] = qHTS assay to identify small molecule antagonists of the estrogen related receptor signaling pathway with the pleiotropic PPARgamma coactivator (PGC) from Tox21 10K library - cell viability counter screen (AID 1224840; active means well fitted cell-killing curve with a large enough effect in the repeat runs, not every such curve was filed as active; further: nearly all actives have a fitted effect of over 40% in size; further: potency means the concentration at half of the fitted maximal effect)
# Method in brief: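 PGC/ERR cells, 2,000/well; 6 h pre-incubation 37 C/5% CO2; cpd in DMSO via pin tool; 17.5 h 37 C; CellTiter-Fluor, 30 min; fluorescence.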
# [12] = qHTS assay to identify small molecule antagonists of the estrogen related receptor signaling pathway with the pleiotropic PPARgamma coactivator (PGC) from Tox21 10K library (AID 1224841; call rule not given here; further: actives are mostly falling curves and most rising ones were filed inactive; nearly all actives have a fitted effect of over 50% in size; further: potency means the concentration at half of the fitted maximal effect)
# Method in brief: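 PGC/ERR cell line, 2,000 cells/well; 6 h pre-incubation 37 C/5% CO2; compounds (DMSO) pinned in; 18 h, 37 C; One-Glo, 30 min RT; luminescence.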
# [13] = target: Nuclear receptor subfamily 1 group I member 3 (Homo sapiens) (UniProt Q14994); assay: qHTS assay to identify small molecule antagonists of the constitutive androstane receptor (CAR) signaling pathway (AID 1224838);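 further: HepG2 cells stably expressing hCAR with CYP2B6 luciferase reporter stimulated by CITCO; nearly all actives have a fitted effect of over 40% in size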; further: potency means the concentration at half of the fitted maximal effect
# Chain of Nuclear receptor subfamily 1 group I member 3 (Homo sapiens) (Q14994 whole entry, looked up): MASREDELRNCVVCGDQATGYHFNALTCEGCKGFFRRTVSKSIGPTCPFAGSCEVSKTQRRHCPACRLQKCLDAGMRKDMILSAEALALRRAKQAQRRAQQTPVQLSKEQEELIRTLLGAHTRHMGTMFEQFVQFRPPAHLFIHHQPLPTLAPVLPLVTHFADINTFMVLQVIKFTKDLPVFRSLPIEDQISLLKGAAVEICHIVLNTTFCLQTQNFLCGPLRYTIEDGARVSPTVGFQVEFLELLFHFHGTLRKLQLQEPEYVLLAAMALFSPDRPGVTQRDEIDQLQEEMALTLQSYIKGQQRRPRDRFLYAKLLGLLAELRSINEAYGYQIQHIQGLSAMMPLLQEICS
# Method in brief: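 HepG2-CYP2B6-hCAR cells; 4 h pre-incubation; cpd (15 conc) + CITCO 50 nM final; 24 h, 37 C/5% CO2; ONE-Glo, luminescence.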
# [14] = target: Nuclear receptor subfamily 1 group I member 3 (Homo sapiens) (UniProt Q14994); assay: qHTS assay to identify small molecule agonists of the constitutive androstane receptor (CAR) signaling pathway (AID 1224839); further: nearly all actives have a fitted effect of over 15% in size; further: potency means the concentration at half of the fitted maximal effect
# Method in brief: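 Double-stable HepG2 cells (hCAR, CYP2B6-2.2kb) seeded 4 h before compound addition. Exposure 24 h with 0.75 uM PK11195 final. Luciferase detected by ONE-Glo.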
# [15] = qHTS assay to identify small molecule antagonists of the estrogen related receptor (ERR) signaling pathway - cell viability counter screen (AID 1224818);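 further: series mostly up to about 46 µM; viability measured after 17.5 h of compound exposure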
# Method in brief: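 Multiplexed counter screen to separate cytotoxic compounds from true ERR modulators. ERR cells received DMSO-dissolved compounds after a 6 h pre-incubation, were exposed 17.5 h at 37 C, then assayed with CellTiter-Fluor fluorescence.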
# [16] = qHTS assay to identify small molecule agonists of the estrogen related receptor (ERR) signaling pathway (AID 1224820)
# Method in brief: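 ERR reporter cells (NTP line) plated 2,000/well, incubated 6 h at 37 C/5% CO2, then pinned with compounds in DMSO and held 18 h at 37 C. One-Glo added; luminescence read after 30 min at room temperature.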
# [17] = qHTS assay to identify small molecule antagonists of the estrogen related receptor signaling pathway with the pleiotropic PPARgamma coactivator (PGC) cell viability counter screen (AID 1224822; further: series mostly up to about 46 µM)
# Method in brief: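 Cells: PGC/ERR, 2,000/well, 1536-well format. Pre-incubation 6 h, 37 C/5% CO2. Compound exposure 17.5 h, 37 C. Detection: CellTiter-Fluor, 30 min, fluorescence.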
# [18] = qHTS assay to identify small molecule agonists of the estrogen related receptor signaling pathway with the pleiotropic PPARgamma coactivator (PGC) (AID 1224823)
# Method in brief: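 PGC/ERR reporter cells were seeded, rested 6 h at 37 C/5% CO2, then exposed to compounds in DMSO by pin transfer for 18 h at 37 C. Luciferase activity was read as luminescence after One-Glo reagent and 30 min at room temperature.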
Compound,Potency [1],Potency [2],Potency [3],Potency [4],Potency [5],Potency [6],Potency [7],Potency [8],Potency [9],Potency [10],Potency [11],Potency [12],Potency [13],Potency [14],outcome [15],outcome [16],Potency [17],outcome [18]
C[C@]12Cc3nonc3C[C@@H]1CC[C@@H]1[C@@H]2CC[C@@]2(C)[C@H]1CC[C@]2(C)O,21.3 µM (active),inactive,inactive,29.8 µM (active),inactive,inactive,inactive,inactive,inactive,,,,,,,,,
CSCCCN=C=S,inactive,inactive,,,inactive,,,inactive,inactive,inactive,inactive,inactive,,,,,,
Cc1ccc(CCl)cc1,inactive,inactive,,inactive,inactive,inactive,inactive,inactive,inactive,,inactive,inactive,inactive,inactive,,,,
O=C1C=CC(=O)c2ccccc21,9.77 µM (active),15.4 µM (active),,,20 µM (active),54.5 µM (active),43.3 µM (active),inactive,,27.3 µM (active),61.1 µM (active),34.4 µM (active),,inactive,,,,
CC(C)(c1ccc(O)c(-c2ccccc2)c1)c1ccc(O)c(-c2ccccc2)c1,24.5 µM (active),54.5 µM (active),,61.1 µM (active),,54.5 µM (active),68.6 µM (active),inactive,,54.5 µM (active),54.5 µM (active),48.6 µM (active),,17.2 µM (active),,,,
N#CCCC(Br)(C#N)CBr (stereo unspecified),38.9 µM (active),68.6 µM (active),,,35.6 µM (active),,61.1 µM (active),inactive,4.86 µM (active),21.7 µM (active),,,68.6 µM (active),inactive,,,,
COC(=O)N(C(=O)N1CO[C@@]2(C(=O)OC)Cc3cc(Cl)ccc3C2=N1)c1ccc(OC(F)(F)F)cc1,inactive,inactive,inactive,inactive,inactive,inactive,inactive,inactive,,,inactive,,,,,,,
CCOc1cc(C(C)(C)C)ccc1C1COC(c2c(F)cccc2F)=N1 (stereo unspecified),14.9 µM (active),inactive,inactive,inactive,inactive,inactive,inactive,inactive,,,inactive,,inactive,18.6 µM (active),,,,
CN(C)[C@@H]1C(=O)C(C(N)=O)=C(O)[C@@]2(O)C(=O)C3=C(O)c4c(O)ccc(Cl)c4[C@@](C)(O)[C@H]3C[C@@H]12,inactive,inactive,inactive,,inactive,,,,inactive,,inactive,,,,,,,
COP(N)(=S)OC,inactive,inactive,,inactive,inactive,inactive,inactive,inactive,inactive,,inactive,inactive,inactive,inactive,,,,
O=S(=O)(c1ccc(Cl)cc1)c1ccc(Cl)cc1,inactive,inactive,,,inactive,inactive,inactive,inactive,,,inactive,,inactive,49.2 µM (active),inactive,inactive,inactive,inactive
ClC(Cl)=C(c1ccc(Cl)cc1)c1ccc(Cl)cc1,56.3 µM (active) and 43.6 µM (active),inactive,inactive,inactive,inactive,inactive,inactive,inactive,,,inactive,inactive,inactive,,,,,
COc1ccc(OC)c(C=O)c1,inactive,inactive,,,inactive,inactive,inactive,,,inactive,inactive,,,,,,,
CC(C)CBr,inactive,inactive,,,inactive,inactive,inactive,inactive,inactive,inactive,inactive,,inactive,inactive,,,,
O=c1c(C2CC(c3ccc(-c4ccc(Br)cc4)cc3)Cc3ccccc32)c(O)sc2ccccc12 (stereo unspecified),inactive,inactive,inactive,,,inactive,inactive,inactive,inactive,,inactive,11.9 µM (active),inactive,inactive,,,,
CC(c1ccc(O)cc1)c1ccc(O)cc1,inactive,inactive,,,74.7 µM (active) and 44.8 µM (active),inactive,inactive,inactive,inactive,inactive,inactive,inactive,inactive,51.1 µM (active) and 30.6 µM (active),,,,
CC1(C)CC/C(=C/c2ccc(Cl)cc2)C1(O)Cn1cncn1 (stereo unspecified),inactive,inactive,inactive,,inactive,,68.2 µM (active),,,,,,inactive,inactive,inactive,,inactive,
Cc1ccc(OP(=O)(Oc2ccccc2)Oc2ccccc2)cc1,inactive,inactive,inactive,,inactive,inactive,inactive,inactive,15.6 µM (active),,inactive,24.7 µM (active),inactive,,,,,
